According to PubChem BioAssay AID1159580 (chemical genetic matrix, 2015):
The campaign covered roughly 5,500 compounds. About 2,000 (36%) were called active. About 18% were inconclusive and are not listed. No stated cut-off is given here; in the data, active means normalized growth mostly below about 0.91 (no sharp cut-off); inconclusive means no clear call, values can overlap the other calls; inactive means mostly above about 0.92. Some of the results follow.

Assay: chemical genetic growth profiling, strain panel (AID 1159580);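 further: tested at 20 µM; growth read once vehicle control cultures reached saturation at 30 °C; 1 = growth at the plate median or of vehicle wells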
Settings: growth OD

Measured: normalized growth

O=C1C=CC(=C(c2ccc(O)cc2)c2ccc(O)cc2)C=C1
inactive: S. cerevisiae deletion strains, locus YJR075W, strain HOC1, stronger effect = lower value 1.02 | S. cerevisiae deletion strains, locus YKL009W, strain mrt4, stronger effect = lower value 0.995 | S. cerevisiae deletion strains, locus YKL068W, stronger effect = lower value 0.997 | S. cerevisiae deletion strains, locus YKL085W, strain MDH1 (second series), stronger effect = lower value 0.994 | S. cerevisiae deletion strains, locus YKL085W, strain MDH1, stronger effect = lower value 0.994 | S. cerevisiae deletion strains, locus YKL160W, strain elf1, stronger effect = lower value 1.01 | S. cerevisiae deletion strains, locus YKL190W, strain CNB1, stronger effect = lower value 0.994 | S. cerevisiae deletion strains, locus YKR001C, strain vps1, stronger effect = lower value 0.986 | S. cerevisiae deletion strains, locus YKR026C, strain gcn3, stronger effect = lower value 0.975 | S. cerevisiae deletion strains, locus YKR091W, strain srl3, stronger effect = lower value 0.989 | S. cerevisiae deletion strains, locus YLL001W, strain dnm1, stronger effect = lower value 0.976 | S. cerevisiae deletion strains, locus YLL026W, stronger effect = lower value 0.996 | S. cerevisiae deletion strains, locus YLL041C, strain sdh2, stronger effect = lower value 0.991 | S. cerevisiae deletion strains, locus YLR027C, strain aat2, stronger effect = lower value 0.998 | S. cerevisiae deletion strains, locus YLR039C, strain RIC1, stronger effect = lower value 1.04 | S. cerevisiae deletion strains, locus YLR058C, strain SHM2, stronger effect = lower value 0.991 | S. cerevisiae deletion strains, locus YLR102C, strain apc9, stronger effect = lower value 0.994 | S. cerevisiae deletion strains, locus YLR113W, strain HOG1, stronger effect = lower value 1.03 | S. cerevisiae deletion strains, locus YLR221C, strain rsa3, stronger effect = lower value 0.983 | S. cerevisiae deletion strains, locus YLR258W, strain gsy2, stronger effect = lower value 1.01 | S. cerevisiae deletion strains, locus YLR262C, strain YPT6 (second series), stronger effect = lower value 0.972 | S. cerevisiae deletion strains, locus YLR262C, strain YPT6, stronger effect = lower value 1.02 | S. cerevisiae deletion strains, locus YLR268W, strain sec22, stronger effect = lower value 1.02 | S. cerevisiae deletion strains, locus YLR320W, strain mms22, stronger effect = lower value 0.972 | S. cerevisiae deletion strains, locus YLR330W, strain CHS5, stronger effect = lower value 0.995 | S. cerevisiae deletion strains, locus YLR342W, strain FKS1 (second series), stronger effect = lower value 0.972 | S. cerevisiae deletion strains, locus YLR342W, strain FKS1, stronger effect = lower value 0.991 | S. cerevisiae deletion strains, locus YLR357W, strain rsc2, stronger effect = lower value 0.999 | S. cerevisiae deletion strains, locus YLR370C, strain arc18, stronger effect = lower value 0.964 | S. cerevisiae deletion strains, locus YLR371W, strain rom2, stronger effect = lower value 0.985 | S. cerevisiae deletion strains, locus YLR384C, strain iki3, stronger effect = lower value 0.986 | S. cerevisiae deletion strains, locus YLR418C, strain cdc73, stronger effect = lower value 0.999 | S. cerevisiae deletion strains, locus YML016C, strain PPZ1, stronger effect = lower value 0.991 | S. cerevisiae deletion strains, locus YML032C, strain rad52, stronger effect = lower value 0.98 | S. cerevisiae deletion strains, locus YML120C, strain ndi1, stronger effect = lower value 1.01 | S. cerevisiae deletion strains, locus YML124C, strain tub3, stronger effect = lower value 0.983 | S. cerevisiae deletion strains, locus YMR058W, strain fet3, stronger effect = lower value 0.982 | S. cerevisiae deletion strains, locus YMR078C, strain ctf18, stronger effect = lower value 0.98 | S. cerevisiae deletion strains, locus YMR125W, strain sto1, stronger effect = lower value 0.974 | S. cerevisiae deletion strains, locus YMR129W, stronger effect = lower value 0.987 | S. cerevisiae deletion strains, locus YMR205C, strain PFK2, stronger effect = lower value 0.995 | S. cerevisiae deletion strains, locus YMR223W, strain ubp8, stronger effect = lower value 0.982 | S. cerevisiae deletion strains, locus YMR231W, strain pep5, stronger effect = lower value 0.98 | S. cerevisiae deletion strains, locus YMR263W, strain SAP30, stronger effect = lower value 1.02 | S. cerevisiae deletion strains, locus YMR307W, strain GAS1, stronger effect = lower value 0.945 | S. cerevisiae deletion strains, locus YNL067W, strain RPL9B, stronger effect = lower value 1.03 | S. cerevisiae deletion strains, locus YNL071W, strain lat1, stronger effect = lower value 0.971 | S. cerevisiae deletion strains, locus YNL128W, strain TEP1, stronger effect = lower value 1.02 | S. cerevisiae deletion strains, locus YNL153C, strain GIM3, stronger effect = lower value 1.01 | S. cerevisiae deletion strains, locus YNL183C, strain NPR1, stronger effect = lower value 0.986 | S. cerevisiae deletion strains, locus YNL209W, strain ssb2, stronger effect = lower value 0.985 | S. cerevisiae deletion strains, locus YNL233W, strain BNI4, stronger effect = lower value 0.999 | S. cerevisiae deletion strains, locus YNL248C, strain rpa49, stronger effect = lower value 0.966 | S. cerevisiae deletion strains, locus YNL250W, strain rad50, stronger effect = lower value 0.984 | S. cerevisiae deletion strains, locus YNL271C, strain bni1, stronger effect = lower value 0.992 | S. cerevisiae deletion strains, locus YNL298W, strain CLA4, stronger effect = lower value 0.981 | S. cerevisiae deletion strains, locus YNL307C, strain MCK1, stronger effect = lower value 0.98 | S. cerevisiae deletion strains, locus YNL322C, strain KRE1 (second series), stronger effect = lower value 0.951 | S. cerevisiae deletion strains, locus YNL322C, strain KRE1, stronger effect = lower value 1.01 | S. cerevisiae deletion strains, locus YNR049C, strain mso1, stronger effect = lower value 0.979 | S. cerevisiae deletion strains, locus YNR052C, strain pop2, stronger effect = lower value 0.966 | S. cerevisiae deletion strains, locus YOL006C, strain TOP1, stronger effect = lower value 1.02 | S. cerevisiae deletion strains, locus YOL012C, strain htz1 1.83 | S. cerevisiae deletion strains, locus YOL147C, strain pex11, stronger effect = lower value 0.985 | S. cerevisiae deletion strains, locus YOR001W, strain rrp6, stronger effect = lower value 0.96 | S. cerevisiae deletion strains, locus YOR061W, strain CKA2, stronger effect = lower value 1 | S. cerevisiae deletion strains, locus YOR069W, strain VPS5, stronger effect = lower value 1.02 | S. cerevisiae deletion strains, locus YOR070C, strain gyp1, stronger effect = lower value 1 | S. cerevisiae deletion strains, locus YOR080W, strain dia2, stronger effect = lower value 0.986 | S. cerevisiae deletion strains, locus YOR083W, strain WHI5, stronger effect = lower value 1.02 | S. cerevisiae deletion strains, locus YOR106W, strain vam3, stronger effect = lower value 0.984 | S. cerevisiae deletion strains, locus YOR136W, strain idh2, stronger effect = lower value 0.982 | S. cerevisiae deletion strains, locus YOR144C, strain elg1, stronger effect = lower value 0.985 | S. cerevisiae deletion strains, locus YOR184W, strain ser1, stronger effect = lower value 0.988 | S. cerevisiae deletion strains, locus YOR231W, strain MKK1, stronger effect = lower value 1.04 | S. cerevisiae deletion strains, locus YOR265W, strain rbl2, stronger effect = lower value 0.978 | S. cerevisiae deletion strains, locus YOR270C, strain vph1, stronger effect = lower value 0.926 | S. cerevisiae deletion strains, locus YOR290C, strain snf2, stronger effect = lower value 1.01 | S. cerevisiae deletion strains, locus YOR316C, strain cot1, stronger effect = lower value 0.984 | S. cerevisiae deletion strains, locus YPL051W, strain arl3, stronger effect = lower value 0.987 | S. cerevisiae deletion strains, locus YPL055C, strain LGE1, stronger effect = lower value 1.06 | S. cerevisiae deletion strains, locus YPL078C, strain atp4, stronger effect = lower value 0.973 | S. cerevisiae deletion strains, locus YPL106C, strain sse1, stronger effect = lower value 0.994 | S. cerevisiae deletion strains, locus YPL240C, strain hsp82, stronger effect = lower value 0.973 | S. cerevisiae deletion strains, locus YPL241C, strain CIN2, stronger effect = lower value 1.02 | S. cerevisiae deletion strains, locus YPL256C, strain CLN2, stronger effect = lower value 1.05 | S. cerevisiae deletion strains, locus YPR119W, strain clb2, stronger effect = lower value 0.979 | S. cerevisiae deletion strains, locus YPR141C, strain kar3, stronger effect = lower value 0.992 | S. cerevisiae deletion strains, locus YPR163C, strain tif3, stronger effect = lower value 0.989 | S. cerevisiae deletion strains, locus YPR167C, strain met16, stronger effect = lower value 0.991 | S. cerevisiae deletion strains, strain wtn01, stronger effect = lower value 0.991 | S. cerevisiae strains, strain wild type, stronger effect = lower value 0.994
